Test results as given in the supplement of paper PMC10338343.
± gives the standard deviation. In all, about 5,500 sequences were measured (“pre-steady-state target cleavage rate”: median about 0.1, highest 2% from about 0.64 on). This excerpt belongs to a sample that is enriched for the highest values.

These sequences were tested on MIWI (PIWIL1) piRISC loaded with piRNA #2 (30 nt) (assay: pre-steady-state target cleavage rate (min^-1); MIWI and MILI are mouse PIWI proteins and EfPiwi is from a freshwater sponge; tags in brackets are library labels; higher = faster piRNA-guided slicing of the target). Settings: guide: piRNA #2 5'p-UUAGGUAACCCAGUAGAUCCAGAGGAAUUC; auxiliary factor: 500 nM mouse GTSF1.
How it was run: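 A transcribed, DNA-blocked target RNA library […] was incubated at 33 °C for 0–8 or 0–960 min with 1 nM active affinity-purified piRISC carrying one synthetic guide, in HEPES–potassium acetate buffer with or without 500 nM GTSF1 partner protein. Uncleaved targets were then sequenced and normalised to depth and to weakly complementary targets. Data from three trials were pooled, with k3 capped at 0.0001 min^-1, and a burst-and-steady-state fit yielded the pre-steady-state cleavage rate.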

In order of rising “pre-steady-state target cleavage rate” value:
1. CUAUUCCUCUGGAUCUACUGGUGUUACCUAA  0.00505 ± 0.0032
2. CUUAAGGUCAGGAUCUACUGGGUAACCUAA  0.00869 ± 0.0069
3. CUUAAGGAGUGGGAUCUACUGGGUUACCUAA  0.0146 ± 0.0073
4. CUUAAGGAGUGGUUCUACUGGGUUACCUUA  0.0165 ± 0.004
5. CUUUUCCUCUGGAUCUAGAGGGUUACCUAA  0.022 ± 0.0052
6. CUUAACCUCUGGAUCUACUGGGUAUGCUAA  0.0233 ± 0.0061
7. CUUAAGCUCUGGAUCUACUGGGUAACCAAA  0.0234 ± 0.0094
8. CUUAAGGACAGGUUCUACUGGGUUACCUAA  0.0257 ± 0.017
9. CUUAAGGAGUGGAACUACUGGGUUACCUAA  0.0357 ± 0.024
10. CUUAACCUCUGGAUCUACAGGGUUAGCUAA  0.0376 ± 0.0069
11. CUUAAGGAGUGGAUCUACUGGGUUACCGAA  0.0437 ± 0.018
12. CUUAAGGUCUGGAUGUUCUGGGUUACCUAA  0.05 ± 0.018
13. CUUUUCCUCUGGAUCUACUGCCUUACCUAA  0.0739 ± 0.012
14. CUUAAGGACUGGAUCUACUAGGUUACCUAA  0.0835 ± 0.039
15. CUUAUCCUCUGGAUCUAGUGGGAUACCUAA  0.0912 ± 0.02
16. CAAAAGCUCUGGAUCUACUGGGUUACCUAA  0.105 ± 0.025
17. GAAUUCCUCUGGAUCUAGUGGGUUUCCUAA  0.108 ± 0.019
18. CUUAACCUCUGGUUCUACUGGCUUACCUAA  0.112 ± 0.014
19. CUUAACCUCUGGAUCUACUGGGUUACUAA  0.116 ± 0.018
20. CUUAAGGACUGGAUCUACUGGGUUAACUAA  0.116 ± 0.042
21. CUUAUGCUCUGGAUCUACUGGGUUACCUAA  0.124 ± 0.02
22. GAAUUCCUCUGGAUCUACUGGGAUACCAAA  0.192 ± 0.06
23. GAAUUCCUCUGGAUUCUACUGGGUUACCUAA  0.224 ± 0.036
24. CAAUUCCUCUGGAUCUACUGGGUAACCUAA  0.263 ± 0.049
25. CUAUUCCUCUGGAACUUCUGGGUUACCUAA  0.299 ± 0.036
26. CUUUUUCCUCUGGAUCUACUGGGUUACCUAA  0.308 ± 0.046
27. CUUAACCUCUGGAUCUACUGGGUUACACUAA  0.344 ± 0.042
28. CUAUUCCUCUGGAUUCUACUGGGUUACCUAA  0.346 ± 0.047
29. GAAUUCCUCUGGAUGUACUGGGUUACCUAA  0.352 ± 0.045
30. CUAUUCCUCUGGAUCUACUGGGUUACCUAA [g2:g28:cont:t1A]  0.388 ± 0.062
31. CUUAACCUCUCGUUCUACUGGGUUACCUAA  0.401 ± 0.044
32. CUUAUCCUCUCGUUCUACUGGGUUACCUAA  0.41 ± 0.039
33. CUUAACCUCUCGAUGUACUGGGUUACCUAA  0.421 ± 0.029
34. CUUAUCCUCUCGAUGUACUGGGUUACCUAA  0.498 ± 0.03
35. CUUUUCCUCUCGUUCUACUGGGUUACCUAA  0.519 ± 0.041
36. CUAUUCCUCUGGAUGUACUGGGUUACCUAA  0.533 ± 0.041
37. CUUAACCUCUGGAUAUACUGGGUUACCUAA  0.552 ± 0.042
38. CAAUUCCUCUGGGUCUACUGGGUUACCUAA  0.562 ± 0.037
39. CUAUUCCUCUCCUUCUACUGGGUUACCUAA  0.569 ± 0.049
40. CAAUUCCUCUGGAUGUACUGGGUUACCUAA  0.578 ± 0.054
41. CUUUUCCUCUCGAUGUACUGGGUUACCUAA  0.592 ± 0.043
42. CAAUUCCUCUCCUUCUACUGGGUUACCUAA  0.613 ± 0.058
43. CUAUUCCUCUCGAUGUACUGGGUUACCUAA  0.636 ± 0.045
44. GAAUUCCUCUCGAUGUACUGGGUUACCUAA  0.645 ± 0.052
45. CAAUUCCUCUCGAUGUACUGGGUUACCUAA  0.672 ± 0.056
46. CUAUUCCUCUCGUUCUACUGGGUUACCUAA  0.75 ± 0.077
47. GAAUUCCUCUCCUUCUACUGGGUUACCUAA  0.781 ± 0.06
48. GAAUUCCUCUCGUUCUACUGGGUUACCUAA  0.793 ± 0.058
49. CAAUUCCUCUCGUUCUACUGGGUUACCUAA  0.82 ± 0.071
